Bioassay records as filed in PubChem BioAssay.
Pf growth 96h: Primary qHTS for delayed death inhibitors of the malarial parasite plastid, 96 hour incubation. P. falciparum luciferase reporter growth, 96 h. Potency, µM (series often up to 28.7 µM), for inactives: at the top dose activity change, negative = inhibition, actives largely listed as inhibitors. 320,000 compounds, 6.9% hits. AID 504834, 2011; further: potency means the concentration at half of the fitted maximal effect; on the % scale 0 is the no-effect control and ±100 the full control effect
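Parasite growth measured via integrated firefly luciferase reporter in P. falciparum. Infected erythrocytes at 2% hematocrit, 0.05% parasitemia final were treated 96 hours at 37 C under 5% CO2, and luminescence was read.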
Pf growth 48h: Primary qHTS for delayed death inhibitors of the malarial parasite plastid, 48 hour incubation | P. falciparum luciferase growth in erythrocytes, 48 h | Potency, µM (doses to about 28.7 µM), for the others: top-dose activity change, negative = inhibition, usual class: inhibitors | 310,000 compounds, 5.9% hits; further: potency means the concentration at half of the fitted maximal effect; on the % scale 0 is the no-effect control and ±100 the full control effect
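Luciferase-expressing P. falciparum in infected erythrocytes (2% hematocrit, 0.1% parasitemia final) in RPMI 1640/0.5% Albumax were exposed to compound for 48 hours at 37 C, 5% CO2; growth read as luminescence.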
CHX counter: Cycloheximide Counterscreen for Small Molecule Inhibitors of Shiga Toxin. cell reporter, cycloheximide protein synthesis inhibition counterscreen. 300,000 compounds, 12% hits. max response, %. AID 2314, 2010; in the data active means max response mostly above about 13%, no sharp cut-off; inactive means mostly below about 14%; further: read at 38.3 µM for the half of the compounds with a filed dose; 0% is about no effect
Shiga inhibitor: A qHTS for Small Molecule Inhibitors of Shiga Toxin; Vero cells, Shiga toxin protein synthesis inhibition reporter; inhibition, % at 38.7 µM; 290,000 compounds, 9.2% hits; AID 2315, 2010; in the data active means inhibition mostly above about 28%, no sharp cut-off; inactive means mostly below about 43%; further: 0% is about no effect
HCMV antiviral: qHTS Assay for inhibitors of the human cytomegalovirus (HCMV); AID 1259415, 2018; activity change, negative = inhibition, % at 57.5 µM; 410,000 compounds, 4.5% hits; HFF cells, HCMV-luciferase reporter, 72 h; hits give low values; in the data active means activity change below about -60%; inconclusive means no clear call, values can overlap the other calls; inactive means above about -39%; further: on the % scale 0 is the no-effect control and ±100 the full control effect
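Two compound doses tested in HFFs infected with HCMV-luciferase, MOI 1 PFU/cell, 72 h at 37C. Lysate luminescence read with OneGlo; data normalized against buffer-only and 10uM Salinomycin inhibitor controls.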
HCV inhibitor: qHTS Assay for Inhibitors of Hepatitis C Virus (HCV). Huh7.5.1 HCVcc-Cre infection, luciferase reporter, 44 h. Potency, µM (doses to about 41.8 µM), inactives show top-dose activity change, negative = inhibition, actives largely listed as inhibitors. 340,000 compounds, 3.4% hits; further: potency means the concentration at half of the fitted maximal effect; on the % scale 0 is the no-effect control and ±100 the full control effect
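Cells seeded at 1,000/well and cultured 4 h, then compounds added followed by HCVcc-Cre virus (~0.5 moi). After 44 h further culture, luciferase substrate was added, plates held 15 min at room temperature, and luminescence read for 15 sec.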
* = called active by the depositor; ? = inconclusive; · = not tested or not shown; + = active, no number; ! = a repeat was not active; [ ] = remark or other dose. Compounds with a hit are over-represented: about 21% of the library has one in this group of screens. Unless noted, the call rests on the fitted dose curve; in most records, active means well fitted inhibition curve with a large enough effect; inconclusive means small, poorly fitted or top-dose-only effect, or another doubt; inactive means no such curve, though single readings can be large or run the other way.

SMILES	Pf growth 96h	Pf growth 48h	CHX counter	Shiga inhibitor	HCMV antiviral	HCV inhibitor
COc1ccc(S(=O)(=O)Nc2ccccc2C(=O)NCc2cccnc2)cc1	-24%	18%	-7	-6	-6	-6%
COCCNC(=O)C(=O)N/N=C(\C)CC(=O)Nc1cccnc1	-85%	26%	13*	-2	-1	15%
CCOc1ccc(NC(=O)Cc2c(O)c3ccccc3[nH]c2=O)cc1	91%	2.9µM*	-2	-13	-15	24%
O=C(Nc1nccs1)c1cc2sccc2n1Cc1ccc(F)cc1	-9%[5.75 µM]	13µM*	18*	28	-17	?
COc1cccc(NC(=O)COC(=O)c2c3c(nc4ccccc24)CCC(C)C3)c1 (stereo unspecified)	?	?	22	-6	-25	2µM*
CCn1c(C)cc(/C=C2/SC(=S)N(CC(=O)O)C2=O)c1C	-3%	17%	-5	-13	?	22%
Cc1ccc(S(=O)(=O)n2c(C)nc3ccccc32)cc1	?	34%	2	·	-26	-7%
Cc1[nH]c2ccccc2c1C(=O)C(=O)N1CCN(c2ccccc2)CC1	30%	-9%	1	-10	33	-10%
Cc1ccc(-n2ncc3c(=O)n(CC(N)=O)cnc32)cc1	-5%	3%	-2	-1	35	10%
CSc1cccc(NC(=O)NNC(=O)C2CCN(S(=O)(=O)N(C)C)CC2)c1	-8%	14%	-9	-6	-2	12%
CC[C@H](C)[C@H](NC(=O)CNC(=O)[C@H](CC(C)C)NC(=O)[C@H](CC(C)C)NC(=O)[C@H](CCC(N)=O)NC(=O)[C@H](CCC(N)=O)NC(=O)[C@H](CC(=O)O)NC(=O)[C@H](CCCCN)NC(=O)[C@H](CC(C)C)NC(=O)[C@H](Cc1ccc(O)cc1)NC(=O)[C@H](CCCNC(=N)N)NC(=O)[C@H](CCC(=O)O)NC(=O)[C@@H](NC(=O)[C@H](C)NC(=O)[C@H](CC(C)C)NC(=O)[C@@H](NC(=O)[C@@H](N)CCCNC(=N)N)[C@@H](C)CC)C(C)C)C(=O)N[C@@H](Cc1c[nH]c2ccccc12)C(=O)NCC(=O)N[C@@H](CS)C(=O)N[C@@H](CO)C(=O)O	·	·	1	-4	·	·
COc1cc(Cl)c(C)cc1NC(=O)c1sc2nc3n(c(=O)c2c1C)CCCCC3	·	·	·	·	-7	·
COc1ccccc1C(=O)c1cc2ccc(O)cc2oc1=O	-14%	-4%	20	-11	-62*	30%
COCCN(C(=O)COC(=O)CSc1ccc2ccccc2c1)c1c(N)n(Cc2ccccc2)c(=O)[nH]c1=O	2%	?	·	·	24	30%
C=CCNc1nc2cc(-c3ccccc3OC)sc2c(=O)n1C	·	·	·	·	149	·
O=C(OCc1nnc(-c2ccccc2)o1)c1ccc(-n2cnnn2)cc1	26%	14%	·	·	-15	0%
COc1ccc(NC(=S)N2CCC(C(=O)c3ccc(F)cc3)CC2)cc1	·	·	·	·	10	?
O=C(COc1ccc2ccccc2c1Br)Nc1ccncc1	32%	-9%	28*	74*	-60*	?
Cc1cc(=O)oc2cc(OCc3ccc(C(=O)OCC(=O)Nc4ccc(N(C)C)cc4)cc3)ccc12	53%	35%	-1	17	18	10%
O=C(NC(=S)Nc1ccc2c(c1)OCCO2)c1ccc(F)cc1Cl	2%	69%	28*	34*	?	-17%
COCCCNC(=O)Nc1cc(C(=O)NCc2ccc(OC)cc2)ccc1N1CCCC1	·	·	·	·	17	·
O=C(COC(=O)c1ccc(Br)cc1)NCCC1=CCCCC1	36%	-4%	-3	31	11	3%
N/C(=N\OC(=O)N1CCOCC1)c1ccc(Br)cc1	43%	?	53*	62	-76*	?
CCOc1ccc2oc(C(=O)NC(C)(C)CC)c(C)c2c1	54%	121%	48*	67*	-25	-2%
CC(=O)OCC(NC(=O)C1CCCN1C(=O)OC(C)(C)C)C1OC(n2ccc(=O)[nH]c2=O)C(OC(C)=O)C1OC(C)=O (stereo unspecified)	·	·	-1	-2	·	·
SMILES	Pf growth 96h	Pf growth 48h	CHX counter	Shiga inhibitor	HCMV antiviral	HCV inhibitor
Cc1c(C(=O)N2CCN(C)CC2)oc2ccc(S(=O)(=O)N3CCOCC3)cc12	8.3µM*	-21%	-2	13	30	16%
Cc1cccc(N2CCN(C(=O)c3ccc4c(c3)c(C)c(C)n4C)CC2C)c1 (stereo unspecified)	73%	-27%	2	5	+!	?
CN1c2ccccc2N(C)C1(C)c1ccccc1	0%	2.3µM*	1	13	-93*	-5%
CCOc1ccc(-c2nc(CSCC(=O)NC3CCN(Cc4ccccc4)CC3)c(C)o2)cc1	·	·	·	·	-94*	·
Cc1ccc(NC(=O)CNCc2ccccc2Cl)cc1S(=O)(=O)N(C)C	?	·	40*	58*	51	-12%
CC(=O)Nc1ccc(N/C(N)=N/c2nc(C)cc(C)n2)cc1	?	?	1	55	40	-7%
